TDP43 rescue – rescues yeast growth from TDP-43 toxicity; TDP-43 expressing yeast growth rescue, BacTiter-Glo, 24 h; Potency, µM (doses to about 46.1 µM), without a hit: at the highest dose growth rescue (activation), actives largely listed as activators; 410,000 tested, 1.8% active; AID 652104; further: potency means the concentration at half of the fitted maximal effect; % of control where 0% means no effect; nearly all actives have a fitted effect of over 50% in size
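In this qHTS, compounds that restore growth of yeast expressing TDP-43 appear as activators. Cells (OD600=0.02, galactose medium, raffinose-pregrown) are incubated with compound 24 hr at 30 deg C and growth is quantified by BacTiter-Glo.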
PTHR1 ag – agonists of human PTHR1 parathyroid hormone receptor; Q03431; AID 743266; 410,000 tested, 0.075% active; HEK293 GP2 PTHR1 cells, GloSensor cAMP luminescence, 1 h; Potency, µM (top dose mostly 115 µM), for inactives: at the highest dose activation, hits mostly activators; further: potency means the concentration at half of the fitted maximal effect; nearly all actives have a fitted effect of over 55% in size
Target sequence (Q03431 whole entry, looked up): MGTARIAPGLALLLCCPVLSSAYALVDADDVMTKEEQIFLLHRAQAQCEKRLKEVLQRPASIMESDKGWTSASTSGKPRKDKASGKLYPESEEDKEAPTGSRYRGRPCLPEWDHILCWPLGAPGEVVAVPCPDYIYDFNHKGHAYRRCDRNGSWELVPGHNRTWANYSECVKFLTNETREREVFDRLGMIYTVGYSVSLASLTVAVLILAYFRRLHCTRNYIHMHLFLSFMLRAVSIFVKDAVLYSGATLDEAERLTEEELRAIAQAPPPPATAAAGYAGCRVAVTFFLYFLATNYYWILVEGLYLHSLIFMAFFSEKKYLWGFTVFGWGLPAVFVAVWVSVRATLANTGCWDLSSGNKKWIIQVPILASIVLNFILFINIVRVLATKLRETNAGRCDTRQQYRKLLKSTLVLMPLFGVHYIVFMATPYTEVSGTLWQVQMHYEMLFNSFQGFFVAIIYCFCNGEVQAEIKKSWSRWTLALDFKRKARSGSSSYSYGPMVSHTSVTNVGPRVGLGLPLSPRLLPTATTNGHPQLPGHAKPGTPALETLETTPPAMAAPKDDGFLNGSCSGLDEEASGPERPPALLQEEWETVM
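HEK-293-derived GP2 cells expressing PTHR1 and a GloSensor cAMP reporter, 3,000/well, plated overnight, given luciferin plus IBMX (each 0.5 mM as added) for 1 h at 37 °C, then compound for 1 h at 37 °C. Luminescence was read after 15 min at room temperature.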
Abeta yeast res – A-beta toxicity reversal in yeast; yeast expressing A-beta42, growth rescue, OD600, 48 h; response scale: 0% DMSO, 100% iron-clioquinol control; Potency, µM (series often up to 46.1 µM), hits mostly activators; 410,000 tested, 0.063% active; further: potency means the concentration at half of the fitted maximal effect; nearly all actives have a fitted effect of over 55% in size
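Yeast growth medium received pinned compounds, then yeast cells expressing toxic A-beta were added; plates incubated at 30 C for 48 hr. Growth read as absorbance at 600 nm, normalized to DMSO and equimolar FeCl3 plus clioquinol controls.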
FUS yeast rescue – FUS proteinopathy suppression in yeast | S. cerevisiae FUS-expressing, growth rescue, OD600, 24 h | Potency, µM (titrated, usually from 76.6 µM), actives largely listed as activators | 390,000 tested, 0.24% active | AID 1347120;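 further: potency means the concentration at half of the fitted maximal effect; plate controls were DMSO vehicle for no effect and reference control for full effect; nearly all actives have a fitted effect of over 55% in size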
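Restored growth of FUS-toxic S. cerevisiae, read as 600 nm absorbance after 24 h at 30C in galactose medium (starting OD 0.005). Controls CP55940 and DMSO.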
aSyn rescue – alpha-synuclein toxicity inhibition in yeast | Yeast expressing alpha-synuclein, growth rescue, BacTiter-Glo, 24 h | 370,000 tested, 0.14% active | Potency, µM (top dose mostly 46.1 µM), for inactives: at the top dose growth rescue (activation), usual class: activators | AID 652106; further: potency means the concentration at half of the fitted maximal effect; % of control where 0% means no effect; nearly all actives have a fitted effect of over 65% in size
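Readout is rescue of growth in alpha-synuclein-expressing yeast, so inhibitors of toxicity appear as activators. Growth after 24 hr at 30 deg C in galactose medium is quantified by luminescence.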
LDHA block – blocks human lactate dehydrogenase A; P00338; purified LDHA, NADH/diaphorase-resazurin fluorescence; active compounds read low; activity change, % (values are at about 110 or 230 µM); 480,000 tested, 0.15% active; AID 1347041; in the data active means activity change below about -30%; inconclusive means mostly about -25% to -30%;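 further: plate controls were DMSO wells for no effect and wells without enzyme for full effect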
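LDH5 2 nM; NADH 0.06 mM, pyruvate 0.2 mM; 200 mM Tris pH 7.4, EDTA, Tween-20; 5 min RT. Detection: diaphorase 0.133 mg/mL + resazurin 37 µM, fluorescence ex540/em590 at 0 and 20 min; normalized to enzyme-free and DMSO wells.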
* = called active by the depositor; i = inactive; ? = inconclusive; . = no result shown; [ ] = another dose, or the depositor's remark. Hits are enriched below; roughly 1.9% of the tested compounds scored in any of these assays. Unless noted, the call rests on the fitted dose curve; in most records, active means well fitted curve in the direction sought with a large enough effect; inconclusive means small, poorly fitted or top-dose-only effect, or another doubt; inactive means no such curve, though single readings can be large; an effect the other way counts as inactive or inconclusive.

SMILES	TDP43 rescue	PTHR1 ag	Abeta yeast res	FUS yeast rescue	aSyn rescue	LDHA block
O=C(CC1C(=O)Nc2nc(SCc3ccccc3)nn21)Nc1ccccc1 (stereo not given)	.	.	.	.	.	1.0
CC1(C)CC2(CCO1)N1CC3(C)CN2CC(C)(C1)C3=O (stereo not given)	3.16µM*	i	i	.	0.3%	-13.1
CCCN(Cc1ccccc1)C(=S)NC(=O)c1ccccc1[N+](=O)[O-]	?	-5.3%	i	i	18.2%	-5.6
CCOc1ccccc1NC(=O)c1ccccc1-c1ccccc1	-26.4%[1.82 µM]	-2.7%	i	i	-0.1%	-1.0
O=[N+]([O-])c1ccc(Oc2ccc(S(=O)(=O)Nc3ccccc3)cc2)cc1	2.82µM*	-35.2%	i	i	3.2%	0.2
Cc1cccc(N2C(=O)C(O)=C(C(=O)c3cccs3)C2c2ccc(C(C)C)cc2)n1 (stereo not given)	28.2µM*	-22.8%	i	i	-26.6%	-5.4
O=C(Nc1ccc(Cl)cc1)Nc1nnc(COc2ccc(Cl)cc2)s1	.	.	.	.	.	3.4
CCOc1cc(/C=N/Nc2nc3ccccc3[nH]2)cc(Br)c1OCC(=O)N(C)C	8.0%	-2.3%	i	i	2.6%	-6.4
Cc1nn2c(C)c(C(=O)NCCc3ccccc3)cnc2c1-c1ccccc1	17.8µM*	?	i	i	.	2.0
CSc1ccccc1NC(=O)/C=C/c1ccco1	.	.	.	.	.	4.2
O=C(O)C1(c2ccc(Cl)cc2)CCCC1	.	.	.	.	.	-2.5
Cc1ccc(-n2ccnc(NCc3ccccc3)c2=O)cc1C	31.6µM*	i	i	i	.	-2.9
COc1cccc(CNCC(c2ccccc2)c2c[nH]c3ccccc23)c1 (stereo not given)	.	.	.	.	.	4.5
O=C(OCCOc1ccc(Cl)cc1)c1ccccc1C(=O)c1ccc(Cl)cc1	.	.	.	.	.	5.3
CCC1(C)NC(=O)N(NC(=O)c2nn(C)c(=O)c3ccccc23)C1=O (stereo not given)	.	.	.	.	.	0.5
Cc1ccc(C)n1C(CC(=O)O)c1ccc(C#N)cc1 (stereo not given)	-21.4%	8.3%	i	31.6µM*	-4.8%	-9.9
CCn1c(/C=C/c2ccccc2C)nc2ccccc2c1=O	28.8%	i	i	i	-1.9%	-1.2
CCOc1ccc(NC(=O)N2CCN(S(=O)(=O)c3ccc4c(ccn4C)c3)CC2)cc1	-21.3%	i	i	39.8µM*	-0.2%	-4.2
COc1ccc(C(=O)c2cn(Cc3cccc(C)c3)c3cc4c(cc3c2=O)OCCO4)cc1OC	17.9%	i	i	?	.	-3.2
CCOc1ccccc1NC(=O)CN1C(=O)COc2ccc(C)cc21	11.2µM*	i	i	i	-0.8%	-9.1
CCOC(=O)c1cnc(SC2CCc3ccccc3C2=O)nc1N (stereo not given)	20µM*	i	i	?	5.4%	21.4
CCOc1ccc(Oc2ccccc2NC(=O)c2cccc(CN3CCCC3=O)c2)cc1	.	.	.	.	.	1.4
COc1ccc(O)c(C(=O)OC(C)C(=O)C23CC4CC(CC(C4)C2)C3)c1 (stereo not given)	.	.	.	.	.	2.7
COc1cccc(NC(=O)NC2CCN(c3nc(C)cc(C)n3)CC2)c1	.	.	.	.	.	5.0
Cn1c(=O)c2c(ncn2Cc2c(F)cccc2Cl)n(C)c1=O	.	.	.	.	.	5.5
SMILES	TDP43 rescue	PTHR1 ag	Abeta yeast res	FUS yeast rescue	aSyn rescue	LDHA block
Cc1ccc(S(=O)(=O)N2CCOC23CCN(C(=O)c2ccccc2Br)CC3)cc1	15.8µM*	-29.2%	.	i	4.5%	-6.5
O=C1N/C(=N\S(=O)(=O)Cc2ccccc2)S/C1=C/c1cc([N+](=O)[O-])ccc1O	4.7%	i	i	i	-0.2%	-37.2*
O=C(/C=C/c1ccco1)N(Cc1cccs1)C1CC1	.	.	.	.	.	3.3
O=C(c1ccccc1)c1ccccn1	-1.1%[0.397 µM]	i	i	i	3.3%	10.1
COc1ccc([C@H]2CC(=O)C=C(c3ccc4c(c3)OCCO4)C2)cc1	?	i	i	i	-0.4%	1.9
COc1ccc(F)cc1S(=O)(=O)NCCc1csc(-c2ccc(Cl)cc2)n1	?	-4.4%	i	?	.	4.0
CC(=O)c1ccc(N2CCN(C(=O)/C=C/c3ccc4ccccc4n3)CC2)cc1	?	-90.1%	i	i	10µM*	-8.2
CCc1nnc(NC(=O)c2ccc(S(=O)(=O)N(C)c3ccccc3)cc2)o1	5.1%	i	?	i	-9.9%	1.6
CNC(=O)NC(=O)C(C)OC(=O)c1ccc(COc2ccc3c(C)cc(=O)oc3c2)cc1 (stereo not given)	.	.	.	.	.	0.3
COc1cc(NC(=O)c2csc(N)n2)cc(C(=O)Nc2cccc(C(F)(F)F)c2)c1	31.6µM*	-85.4%	i	?	-0.1%	-6.1
c1coc(CNc2ncnc3sc4c(c23)CCCCC4)c1	12.6µM*	-21.9%[57.5 µM]	i	i	-0.3%	1.7
CCn1nc(C)c2c(-c3ccccc3)cc(=O)n(C(C)C(=O)NCCc3ccc(OC)c(OC)c3)c21 (stereo not given)	15.8µM*	i	i	i	.	5.1
COc1ccc(C2=NN3C(C2)c2ccccc2OC32C(=O)N(C)c3ccccc32)cc1 (stereo not given)	22.4µM*	-25.7%	i	?	5.3%	10.1
Cc1ccc(CNC(=O)c2ccc(N3CCC4(CC3)CC(c3cccc(Br)c3)=NO4)c(NC(=O)c3ccco3)c2)cc1	0.4%	i	i	?	-2.8%	-4.6
Cc1[nH]c2ccccc2c1SCCNC(=O)c1ccccc1F	14.1µM*	-22.7%	14.1µM*	i	.	-7.8
CC(C)Oc1ccc(C(=O)/C(=C\c2cccnc2)c2nc3ccccc3o2)cc1	.	.	.	.	.	4.2
CCCc1ccc(NC(=O)C2CCCN(c3cnccn3)C2)cc1 (stereo not given)	31.6µM*	-10.8%	i	i	?	-6.9
CCc1nnc(NC(=O)c2ccc(S(=O)(=O)N(CC(C)C)CC(C)C)cc2)o1	?	-5.6%	i	i	22.4µM*	-3.6
Cc1ccccc1-c1noc(CSc2nnc(-c3ccncc3)n2-c2ccc(F)cc2)n1	2.9%[9.22 µM]	-11.1%	?	i	.	-4.3
O=C(Nc1ccc(F)cc1)N1c2ccccc2Sc2ccccc21	.	.	.	.	.	-7.3
O=C1c2ccccc2C(c2nnnn2Cc2ccccc2)N1CCOc1ccccc1 (stereo not given)	11.2µM*	-36.5%	i	i	25.1µM*	-2.9
CCOC(=O)c1ccc(N/C(=N\S(=O)(=O)c2ccccc2C)c2ccccc2)cc1	25.1µM*	-4.9%[57.5 µM]	i	i	5.5%	-4.3
COC(=O)c1sccc1NC(=O)Nc1ccc(C)c(C)c1	12.6µM*	-34.5%	i	i	-27.3%	-1.1
CN1/C(=C\C(=O)CSc2nnc(N)s2)C(C)(C)c2ccccc21	-20.7%[0.397 µM]	-31.7%	i	i	8.6%	-2.9
COc1cccc(/C=N/NC(=S)Nc2cccc(C(=O)O)c2)c1O	?	-26.3%	i	i	-9.9%	-47.2*
